Results on 43 compounds are retold here after ChEMBL document CHEMBL4888484, “Replenishing the malaria drug discovery pipeline: Screening and hit evaluation of the MMV Hit Generation Library 1 (HGL1) against asexual blood stage Plasmodium falciparum ,using a nano luciferase reporter read-out” (2022).

In all, about 150,000 compounds went through this assay and about 540 (0.36%) showed an effect of 50% or more. The sample holds strong results, similar compounds and a random draw of the others, so the mix is not that of the screen.

This assay concerns Plasmodium falciparum. The experiment in a line: Primary screen in NF54 nanoGlo assay, in single point, at 2uM, 72h; a lower Z score goes with more inhibition. Type of assay: functional, Erythrocyte. The settings on record: timepoint 72 hour.
For orientation: % Inhibition means the drop in the measured response relative to a control, in per cent. With `COc1cccc(OC)c1-c1cncc(C(=O)NCC2CC2)c1`, the “% Inhibition” value was determined as -9% and the Z score is listed as 1.48.

Consider `CCOc1cccc(-c2ccc3nc(-c4cccc(OC)c4)c(CCC(=O)NCCc4ccc(OC)c(OC)c4)n3c2)c1`, for which the “% Inhibition” value amounted to 22% and the Z score was -4.22.

In the case of `CCC[N+]1(CC#CC2(O)CCCCC2)CCOCC1`, the “% Inhibition” value is -9% and the Z score is 1.67.

For `Cc1ccc(N2COc3cc4c(cc3C2)OCO4)cc1C`, the “% Inhibition” value is reported as -10% and the Z score turned out to be 1.51.

`CCc1cc(-c2cccc(C(=O)N3C[C@@H]4CC[C@H](C3)C(=O)N4)c2)nc(C)n1`: the “% Inhibition” value is -4% and the Z score is on record as 0.67.

Take `O=c1[nH]nc(-c2ccc(Cl)cc2)c2cn(-c3ccc(Cl)cc3)nc12`: the “% Inhibition” value is given as -14% and the Z score was 1.65.

Consider `Cc1cc[n+]2c(-c3ccccc3)cc(-c3ccccc3)nc2c1`, for which the “% Inhibition” value is reported as 60% and the Z score came out at -11.27.

Consider `COc1nc(-c2cccc(C(=O)N3C[C@@H]4CC[C@H](C3)C(=O)N4)c2)ncc1F`, for which the “% Inhibition” value is given as 68% and the Z score is -12.2.

Regarding `Cc1cccc(C(=O)Nc2nc3cc4sc(NC(=O)c5cccc(C)c5)nc4cc3s2)c1`, the “% Inhibition” value is 64% and the Z score is reported as 0.77.

As to `Cc1nn(C)cc1-c1nn(-c2nc(C3CC3)cc(C(F)(F)F)n2)c(-c2cn(C)nc2C)c1C`, the “% Inhibition” value is 46% and the Z score was determined as 0.79.

In the case of `CCc1nccc(-c2nccn2CCOc2ccccc2F)n1`, the “% Inhibition” value is on record as -5% and the Z score is recorded as 0.87.

For the compound `O=C1CCN(Cc2cc3cc4c(cc3nc2-c2ccc(Cl)cc2)OCO4)CCN1`, the “% Inhibition” value stood at 2% and the Z score was -0.18.

Regarding `O=C1NCCCN1C1CCN(Cc2ccc(Cl)c(C(F)(F)F)c2)CC1`, the “% Inhibition” value turned out to be 10% and the Z score is -1.75.

Consider `CCOC(=O)c1ncc(Cl)c(C#N)c1Cl`, for which the “% Inhibition” value amounted to 50% and the Z score was 0.88.

`O=C(Cn1nccn1)N1CCN(Cc2ccc3c(c2)OCO3)CC1`: the “% Inhibition” value is reported as 2% and the Z score amounted to -0.28.

`CCC(=O)Nc1ccc(Oc2c(C)c(C(=O)O)nn2-c2ccccc2C)c(S(=O)(=O)N[C@@H](C)CC)c1`: the “% Inhibition” value is listed as -10% and the Z score stood at 0.97.

On to `C[C@H]1C(=O)N(C)C[C@@H](COc2ccccc2)N1C(=O)C1CCOCC1`, for which the “% Inhibition” value was -7% and the Z score is given as 0.87.

On to `COc1ccc(CCn2c(N)c(-c3nc4ccccc4s3)c3nc(C#N)c(C#N)nc32)cc1OC`, for which the “% Inhibition” value came to -5% and the Z score is recorded as 0.86.

Consider `Oc1cccc(CN[C@H]2CCCc3occc32)c1Cl`, for which the “% Inhibition” value is listed as 78% and the Z score is recorded as -12.81.

For the compound `COCCc1nc(C)c([C@H](C)Nc2ccc3c(c2)CCC(=O)N3)s1`, the “% Inhibition” value was -15% and the Z score is on record as 1.74.

On to `c1ccc(-c2cn3c(n2)c(-c2ccc4ccccc4n2)cc2ccccc23)cc1`, for which the “% Inhibition” value amounted to 76% and the Z score is -4.16.

For `CCN1C(=O)c2ccccc2N2C(=O)CC[C@@]12C(=O)Nc1nccs1`, the “% Inhibition” value turned out to be 8% and the Z score was -0.95.

As for `CCN1CCN(CCN2CC3(CCN(Cc4ccccc4C#N)CC3)OC2=O)CC1`, the “% Inhibition” value amounted to 2% and the Z score was -0.49.

On to `N#Cc1nc(C2CC2)oc1N1CCN(C(=O)CCc2ccco2)CC1`, for which the “% Inhibition” value was -7% and the Z score turned out to be 1.41.

As for `Cc1nsc2ncc(C(=O)N3CCC(C)CC3)c(N3CCC(C(=O)Nc4cc(F)ccc4F)CC3)c12`, the “% Inhibition” value is recorded as 60% and the Z score is -4.06.

As to `Cc1nn(C)c(Cl)c1CNCc1ccc(N2CCCC2=O)cc1`, the “% Inhibition” value is listed as -5% and the Z score is given as 0.6.

`COc1cccc(-c2nc(C)c(C(=O)Nc3nc(C(C)C)n[nH]3)s2)c1`: the “% Inhibition” value turned out to be 68% and the Z score was -7.28.

For the compound `CN(C)c1ccccc1NC(=O)N[C@H]1CCS(=O)(=O)C1`, the “% Inhibition” value is given as -11% and the Z score stood at 1.66.

Regarding `CC(C)Cc1cnc(NC(=O)N[C@@]2(C)CCOC2)s1`, the “% Inhibition” value came out at 8% and the Z score came out at -1.23.

For `Oc1cccc(CNc2cccc3cccnc23)c1`, the “% Inhibition” value is reported as 27% and the Z score is given as -3.62.

For the compound `Cc1cc2nc[nH]c2c(NC(=O)CCc2cc3n(n2)CCNC3)c1C`, the “% Inhibition” value is reported as -7% and the Z score was 1.44.

Take `Cn1nccc1NC(=O)Cn1ncc2cc(-c3cccc4cccnc34)ccc21`: the “% Inhibition” value is given as 0% and the Z score was -0.05.

On to `CC(C)c1cc(-c2nc(-c3ccccn3)no2)[nH]n1`, for which the “% Inhibition” value is recorded as -11% and the Z score is listed as 1.24.

`CC(C)C(=O)NCC(=O)N1CC[C@@]2(CCCN(CCCc3ccccc3)C2)C1`: the “% Inhibition” value is recorded as -7% and the Z score was 1.41.

`Nc1ccnc2c(-c3ccncc3)cccc12`: the “% Inhibition” value amounted to -2% and the Z score was 0.26.

Turning to `CC(C)c1nnc(C2CCN(C(=O)c3c[nH]c4ccccc34)CC2)o1`, the “% Inhibition” value is reported as 11% and the Z score is -1.46.

`CCCCc1ccc(-n2c(NS(=O)(=O)c3ccc(Cl)cc3)c(S(=O)(=O)c3ccc(C)cc3)c3nc4ccccc4nc32)cc1`: the “% Inhibition” value is 4% and the Z score came to -0.41.

As to `Nc1nn2cc(-c3cc4ccccc4o3)nc2c2ccccc12`, the “% Inhibition” value is on record as -6% and the Z score is 1.22.

As for `S=c1cc(-c2ccccc2)n(CCCc2ccccc2)c2c1CCCC2`, the “% Inhibition” value is reported as -6% and the Z score came to 0.85.

For the compound `CNS(=O)(=O)CC1CCCN1CC1CCC(C)O1` (stereo unspecified), the “% Inhibition” value is reported as -5% and the Z score is 0.75.

In the case of `COc1cc(NC(C)(C)CN2CCOCC2)ncn1`, the “% Inhibition” value is -11% and the Z score came out at 0.99.

For `CN(C)c1nc2cc(NC(=O)Cc3noc4ccccc34)ccc2o1`, the “% Inhibition” value is -15% and the Z score is 2.38.

On to `CCn1c(-c2cc(NC(=O)c3ccc4c(c3)OCO4)[nH]n2)cc2ccc(OC)cc21`, for which the “% Inhibition” value is 52% and the Z score is listed as -0.45.
